Assay results as given in PubChem BioAssay AID445 (National Center for Advancing Translational Sciences (NCATS), 2006).
Out of some 110,000 compounds screened, about 40 (0.04%) were called active. About 22% were inconclusive and are not listed. The entries come from a sample that favours actives as a whole. Values without a mark were called inactive. Calls come from the whole dose curve; as a rule, active = well fitted curve in the direction sought with a large enough effect in the signal ratio (not every such curve was filed as active); inconclusive = small, poorly fitted or top-dose-only effect, or a change in a side signal; inactive = flat fitted curve, though single readings scatter; the % refers to the signal ratio.

experiment: IkB Signaling; details: ABC-DLBCL IkBa-CBG/CBR dual luciferase ratio, 4 h; series mostly up to 57.1 µM; IkBa stabilization activation: at the top concentration;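 for IkBa stabilization activation: 0% = basal untreated cells and 100% = reference inhibitor full response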
Text: NIH Molecular Libraries Screening Centers Network [MLSCN]
NIH Chemical Genomics Center [NCGC]
Nuclear factor kappa-B (NF-kappa-B) plays an important role in normal B cell development and survival. Diffuse large B cell lymphoma (DLBCL) is the most commonly observed type of non-Hodgkin's lymphoma. Gene expression analysis has identified an activated B cell-like subtype of DLBCL (ABC-DLBCL) which expresses known NF-kappa-B target genes. […] However, targets upstream of IKK have been largely unexplored and so nodes upstream of IKK in the NF-kappa-B pathway remain untested due to the lack of chemical probes.
A cell-sensor assay for I-kappa-B-alpha stabilization was developed with NIH investigator Dr. R. Eric Davis in Dr. Louis M. Staudt's laboratory. The assay uses green (CBG68) and red (CBR) emitting beetle luciferases [Chroma-Glo(TM) developed by Promega Corp.] where the green luciferase is fused to I-kappa-B-alpha and the red luciferase is present in its native state. Both luciferase genes are stably present in the OCI-Ly3 human ABC DLBCL cell line, but their expression is under the control of tetracycline-inducible promoters. Following the addition of doxycycline to induce expression of the luciferases, the green luminescence in control cultures rises only slowly because the CBG fusion partner I-kappa-B-alpha is targeted by IKK activity for rapid degradation. In contrast, green luminescence rises rapidly in the presence of proteasome inhibitors or IKK inhibitors. The rise in red luminescence of CBR is not affected by proteasome or IKK inhibitors, and serves as normalization for cell number and nonspecific effects. Compounds were screened as a concentration-titration series that ranged from 57 uM to 0.7 nM.
NCGC Assay Protocol Summary:
Cells were seeded in 1536-well plates at 5000 cells/3ul in IMDM medium containing 0.5% FBS, w/o phenol red, L-glutamine, 25 mM HEPES, 3 mg/ml sodium bicarbonate. After centrifugation for 1 min. at 1000 rpm, 23 nl of compounds or DMSO were delivered to each well using a pin tool. Then 1ul 80ng/ml doxycycline was dispensed into white solid 1536-well plates and the plates were incubated at 37C/5% C02 in a cell incubator for 4 hrs. Then 4 ul Chroma-Glo luminescent substrate mix (Promega) was added to each well. The plate was incubated at R.T. for 10-15 min. The plates were measured on a ViewLux plate reader for green luminescence (540/20 nm filter) and red luminescence (618/8 nm filter). The green and red luminescent signals were corrected for red and green luminescence filter overlap using previously determined filter calibration constants (determined using the procedure outlined in the Promega Technical Manual). The %Activity was determined from the ratio of corrected green/red luminescent values. Green luminescent and ratio %Activity was determined by normalizing to the difference in signal between basal cells (0% Activity) and cells incubated with 10 uM of the proteasome inhibitor MG-132 (100% Activity). Red luminescent %Activity was normalized to the difference between red luminesence in basal cells (0%Activity) and zero luminescence (-100% Activity).
Concentration-response curves were fitted to the signals arising from the green luminescence (I-kappa-B-alpha-luciferase fusion; IkB-luc) and the red luminescence (unfused luciferase; luc) as well as the calculated ratio. The concentration-effect curves were then classified based on curve quality (r2), response magnitude and degree of measured activity. Compounds were then categorized based on their concentration-response curves for all three datasets (Ikb-luc, luc and ratio).
Keywords: IKK, I-kappa-B, IkB, IkBa, cytotoxicity, luminescence, MLSMR, MLSCN, NIH Roadmap, qHTS, NCGC
Potency is the fitted concentration of half-maximal effect.

SMILES | IkBa stabilization activation [%] | Potency
COc1ccccc1NC(=O)CN1C(=O)c2ccccc2Sc2ccc(C(=O)N3CCCC3)cc21 | 12.1 | 
COCCn1c(CCC(=O)Nc2cc(C)ccc2C)nc2cccnc21 | 1.81 | 
CCCC(=O)N1CCN(c2nc3c(OC)ccc(C)c3s2)CC1 | -4.62 | 
CCOc1ccc2nc(N3CCCC(C(=O)Nc4cc(C)ccc4C)C3)sc2c1 (stereo not drawn) | -0.374 | 
Cn1c(=O)c2c(ncn2CC(=O)Nc2cccc(C(F)(F)F)c2)n(C)c1=O | 6.05 | 
CCC(=O)N1CCc2cc(CNC(=O)Nc3ccccc3Cl)ccc21 | 0.103 | 
CCc1ccc(NC(=O)CN2C(=O)CCSc3ccc(S(=O)(=O)N4CCCC4)cc32)cc1 | 1.01 | 
CCOc1ccc(NC(=O)Cn2c(C)ccc(C#N)c2=O)cc1 | -1.37 | 
CCOC(=O)c1c(NC(=O)/C=C/c2ccc(OC)cc2)sc2c1CCC(C)C2 (stereo not drawn) | 1.01 | 
Cc1cc(C)c(NC(=O)Cn2c(SCC(=O)NCc3ccccc3)nc3ccccc32)c(C)c1 | -0.55 | 
Cc1ccc(S(=O)(=O)N2CCc3cc(C(=O)Nc4ccc(Cl)cc4C)ccc32)cc1 | -1.18 | 
CCCN1CCN(CCCNC(=O)c2cnn(-c3ccc(C)cc3)c2-n2cccc2)CC1 | -2.29 | 
Cc1cccc(NC(=O)Cn2c(C(F)(F)F)nc3ccccc32)c1C | 2.61 | 
CCOC(=O)C1CCN(S(=O)(=O)c2ccc3c(c2)N(C)C(=O)CC(=O)N3C)CC1 | 0.0845 | 
Cc1ccc(N2CC(C(=O)Nc3ccc(N(C)C)cc3)CC2=O)cc1Cl (stereo not drawn) | 1.8 | 
CCc1nn(CCCC(=O)NC(C)c2ccccc2)c(=O)c2cc3occc3n12 (stereo not drawn) | 0.87 | 
CC(C)OCCCn1c(SCC(=O)c2ccccc2)nc2c(sc3ccccc32)c1=O | -0.853 | 
Cc1ccc(S(=O)(=O)c2nnn3c2nc(N2CCN(c4ccccc4F)CC2)c2cc(Cl)ccc23)cc1C | -1.33 | 
Cc1ccc(C)c(N2C(=O)N(Cc3c(F)cccc3Cl)c3ccccc3S2(=O)=O)c1 | 9.61 | 
Cc1cccc(-c2nc(SCc3ccc(Br)cc3)n3[nH]c(=O)cc3n2)c1 | -5.03 | 
Cc1ccc(CNC(=O)CCC(=O)N2Cc3ccccc3Oc3ncccc32)cc1 | 2.77 | 
CC(=O)c1ccc(Oc2cc(C)nc(-n3nc(C)cc3C)n2)cc1 |  | 6.31 µM (active)
COc1ccc(NS(=O)(=O)c2cc3c(cc2C)N(C(C)=O)CCO3)cc1 | 12.8 | 
CCCN(CCC)C(=O)C(Cc1ccccc1)NS(=O)(=O)c1ccc2c(c1)c(=O)n(C)c(=O)n2C (stereo not drawn) | 0.449 | 
COc1ccc(-c2nn(CC(=O)NC3CCCC3)c3c2cnc2ccc(F)cc23)cc1 | -3.12 | 
CCc1nc2onc(C)c2c(=O)n1CC(=O)O | 2.07 | 

SMILES | IkBa stabilization activation [%] | Potency
CCOc1ccc(N(CC)C(=O)c2noc3c2COc2ccc(C)cc2-3)cc1 | -0.625 | 
O=C(NCCCO)c1nn(-c2ccc(Cl)cc2)nc1CO | -1.87 | 
COc1ccc(-n2c(SC)nc3sc4c(c3c2=O)CCN(C(C)=O)C4)cc1 | 1.77 | 
Cc1ccccc1CNC(=O)CCCn1nc(C)c2sc3ccccc3c2c1=O | -0.00104 | 
COc1ccc(CNS(=O)(=O)c2ccc(-c3cnc(C4CC4)o3)cc2)cc1 | -0.844 | 
Cc1csc2nc(COC(=O)c3ccccc3NC(=O)c3ccccc3Cl)cc(=O)n12 | 2.09 | 
CC(C)(C)OC(=O)N1CCC(c2c(C(=O)N3CCc4ccccc4C3)cnn2-c2ccc(F)cc2)CC1 | 0.532 | 
Cc1ccc2nc(-c3ccc(C)c(NC(=O)Cc4ccccc4)c3)oc2c1 | -2.33 | 
COc1cc(OC)c(OC)cc1/C=C/c1nc2ccccc2c(=O)n1-c1ccc(Br)c(C)c1 | -1.32 | 
Cc1ccc(Cl)cc1NC(=O)C(C)n1nnc2sc(-c3ccccc3)cc2c1=O (stereo not drawn) | -1.77 | 
O=C(NCc1ccc(F)cc1)c1ccc2nc(N3CCCCC3)sc2c1 | -0.827 | 
CCn1c2c(c(=O)n3ncc(C(=O)N4CCN(c5ccccc5)CC4)c13)CN(Cc1ccc(OC)cc1)CC2 | 1.86 | 
Cc1ccc(F)cc1S(=O)(=O)N1CCC(c2nc3ccccc3s2)CC1 | 1.9 | 
COCCCNC(=O)c1c(NC(=O)c2cc(=O)c3cc(C)c(C)cc3o2)sc2c1CCCC2 | -1.3 | 
Cc1cccc(Nc2cc(C)nc(-n3nc(C)cc3C)n2)c1 | -1.06 | 
Cc1cc(C)n(-c2ccc(Cl)c(C(=O)O)n2)n1 | 1.24 | 
CCN(CC)C(=O)CSc1nc2cc3c(cc2c(=O)n1CCCC(=O)NCc1ccc2c(c1)OCO2)OCO3 | -2.8 | 
O=C(NCCc1ccccc1)C(=O)NCC(c1ccco1)S(=O)(=O)c1ccccc1 (stereo not drawn) | -1.39 | 
CCC1CCCCN1Cc1c(O)ccc2c(=O)c(Oc3ccccc3Cl)c(C(F)(F)F)oc12 (stereo not drawn) | 6.03 | 
COc1ccc(C)cc1-n1c(-c2ccc(C)cc2)cc2c1CC(C)(C)CC2=O | 1.22 | 
CCOC(=O)c1sc(NC(=O)/C=C/c2ccc(C(C)C)cc2)c(C(=O)OCC)c1C | -4.34 | 
CCOC(=O)c1ccc(-c2ccc(/C=C(\C#N)C(=O)Nc3ccc(C)cc3)o2)cc1 | -0.769 | 
O=C(CC1Oc2ccccc2NC1=O)NCc1ccc(F)cc1 (stereo not drawn) | 2.65 | 
Cc1ccc(NC2=C(c3ccc(C(F)(F)F)cc3)C(=O)c3ccccc32)cc1F | 6.11 | 
Cc1oc2c(c1C(=O)Nc1ccc(F)c(F)c1)C1=NCCN1C=N2 | 0.228 | 
OCc1cnc(SCc2ccc(F)cc2)n1Cc1ccc(F)cc1 | 1.24 | 

SMILES | IkBa stabilization activation [%] | Potency
Cc1cccc(NC(=O)CSc2nc3c([nH]c4ccccc43)c(=O)n2-c2cc(C)cc(C)c2)c1 | -1.03 | 
O=C(Nc1cccc2cccnc12)c1cccc2c(Br)cccc12 | -3.7 | 
COc1ccc(-c2nc3nc(C)cc(C)n3c2Nc2c(C)cccc2C)cc1 | 4.16 | 
O=c1cc(CSc2ncn[nH]2)[nH]c2ccc(F)cc12 | 0.491 | 
O=C(c1ccc2c(c1)N(Cc1ccccc1F)C(=O)c1ccccc1S2(=O)=O)N1CCOCC1 | -0.457 | 
CCc1cccc(NC(=O)Cn2nc(CC)n3c(cc4cc(C)ccc43)c2=O)c1 | 6.39 | 
Cc1ccc(C)c(CN2C(=O)c3ccccc3S(=O)c3ccc(C(=O)N4CCOCC4)cc32)c1 (stereo not drawn) | 0.246 | 
CC(NC(=O)CCc1cn(Cc2ccccc2Cl)c2ccccc12)c1ccccc1 (stereo not drawn) | 2.65 | 
CC(=O)c1ccc(NC(=O)COc2ccccc2-c2nc(-c3ccccc3)no2)cc1 | -2.41 | 
COc1ccc(CNC(=O)C(C)n2nc(C)c3c(C)n(-c4ccccc4)nc3c2=O)c(OC)c1 (stereo not drawn) | 2.88 | 
COc1cc(C)ccc1OCCSc1nc2ccc(NC(=O)c3ccc(C)cc3)cc2s1 | 0.344 | 
CCOc1ccc(N2CC(C)Cn3c2nc2c3c(=O)n(Cc3c(F)cccc3Cl)c(=O)n2C)cc1 (stereo not drawn) | -0.396 | 
CCOc1cccc2sc(N3CCN(C(=O)C4CC4)CC3)nc12 | -4.76 | 
CC(=O)N1CCCc2cc(S(=O)(=O)Nc3ccc(Cl)cc3F)ccc21 | 0.612 | 
Cc1ccc(-c2nc(Cn3c(=O)cc(-c4ccccc4)c4c(C)nn(C)c43)c(C)o2)cc1 | -0.408 | 
O=C1OC(C(=O)Nc2cccc(Br)c2)Cc2ccccc21 (stereo not drawn) | -0.928 | 
O=C(NCCc1ccccc1)c1ccc2c(c1)N(Cc1ccccc1)C(=O)c1ccccc1S2(=O)=O | -2.13 | 
CCOC(=O)c1c(C)[nH]c(C)c1S(=O)(=O)N(C)CC(=O)N1CCN(c2ccccc2)CC1 | 0.594 | 
O=C(CCn1c(=O)c2ccccc2n(Cc2ccc(Cl)cc2)c1=O)NCc1ccc2c(c1)OCO2 | -0.548 | 
Cc1cccc(-n2c(SCC(N)=O)nc3c(oc4ccccc43)c2=O)c1 | -0.917 | 
COc1ccc(C2c3c(oc4ccccc4c3=O)C(=O)N2Cc2ccc3c(c2)OCO3)cc1 (stereo not drawn) | 3.44 | 
CC(C)(C)OC(=O)N1CCC(c2c(C(=O)NCc3ccccn3)cnn2-c2ccc(F)cc2)CC1 | 0.0918 | 
CCS(=O)(=O)N1CCC(n2c(C)nc3cccnc32)CC1 | 0.706 | 
Cc1ccc(NC(=O)c2oc3ccccc3c2NC(=O)Cc2cccs2)cc1 | 0.174 | 
CCOc1ccc(CCNC(=O)c2c(C)oc3ncn(C)c(=O)c23)cc1 | -0.592 | 
COc1ccc(C2C(=O)N(C3CCCCC3)CC(=O)N2Cc2ccccc2Cl)cc1OC (stereo not drawn) | -0.663 | 
